# Screening results from PubChem.
# In the library only some 0.27% were active in any assay of this set; here they are far more common.
# TRPV1 PAM = enhances activation of the human vanilloid receptor TRPV1 | potentiation, % at 8.33 µM | 320,000 tested, 0.02% active | TRPV1-expressing cells, Fluo-8 calcium influx, capsaicin EC20 potentiation | Q8NER1; in the data active means potentiation above about 80%; inconclusive means between about 30% and that limit
#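 TRPV1-expressing cells were cultured overnight at 35.5C and loaded with Fluo-8 calcium dye for 40 to 90 min at room temperature. After a 10 s baseline, compound was added and calcium influx was read kinetically for 3 min (ex 480/em 520 nm).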
# TRPV1 ag = human TRPV1 agonism; TRPV1-expressing cells, Fluo-8 calcium influx, agonist mode; activation, % at 8.33 µM; 320,000 tested, 0.19% active; AID 540275; in the data active means activation above about 80%; inconclusive means between about 30% and that limit
#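 Cells expressing TRPV1 were dye-loaded with Fluo-8 and read kinetically: 10 s baseline, 3 min after compound (agonist portion), then 2 min after EC20 capsaicin (allosteric enhancer portion). Calcium-bound dye fluorescence at 480/520 nm.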
# TRPML1 inh = inhibitors of human TRPML1 channel; Q9GZU1; TRPML1-inducible cells, Ca2+ dye fluorescence, FDSS; hits give low values; inhibition of EC80 agonist-evoked calcium signal; activity change, negative = inhibition, % (concentration not given with the values); 390,000 tested, 0.02% active; AID 624415; in the data active means activity change below about -50%; inconclusive means between about -30% and that limit;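 further: stimulus is agonist 54-4 at its EC80 concentration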
# Target sequence (Q9GZU1 whole entry, looked up): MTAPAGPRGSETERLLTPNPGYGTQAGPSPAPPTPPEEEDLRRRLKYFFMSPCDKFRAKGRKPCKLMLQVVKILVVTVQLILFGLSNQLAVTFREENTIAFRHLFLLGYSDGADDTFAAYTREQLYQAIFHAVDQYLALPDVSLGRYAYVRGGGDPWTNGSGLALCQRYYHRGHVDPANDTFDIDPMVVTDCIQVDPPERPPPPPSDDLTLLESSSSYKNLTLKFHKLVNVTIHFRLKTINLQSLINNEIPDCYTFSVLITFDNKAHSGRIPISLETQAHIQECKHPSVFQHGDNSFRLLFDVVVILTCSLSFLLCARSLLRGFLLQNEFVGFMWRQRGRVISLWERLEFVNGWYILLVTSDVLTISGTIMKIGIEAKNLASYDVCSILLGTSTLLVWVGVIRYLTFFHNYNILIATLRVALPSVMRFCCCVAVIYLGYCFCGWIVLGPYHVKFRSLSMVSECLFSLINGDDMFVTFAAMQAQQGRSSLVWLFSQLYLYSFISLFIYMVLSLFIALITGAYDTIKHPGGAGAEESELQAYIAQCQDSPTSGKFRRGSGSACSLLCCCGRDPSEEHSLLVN
#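 TRPML1-DL cells, Tet-induced overnight (~16 h, 37 °C) at 1,500 cells/well, were loaded with Ca8 no-wash dye plus quencher for 45-90 min at room temperature. Compounds were pinned during FDSS kinetic reading; agonist 54-4 at EC80 (4 uM final) then added.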
# TRPML1 agonist = agonists of human TRPML1 channel; Q9GZU1; TRPML1-expressing cells, Ca2+ dye fluorescence, FDSS; activation, % (test concentration not listed); 410,000 tested, 0.12% active; in the data active means activation above about 50%; inconclusive means mostly about 30% to 49%
#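 Calcium fluorescence on an FDSS kinetic reader gave the read-out. Tet-induced TRPML1-DL cells were plated overnight, dye-loaded (Ca8 with quencher, 45-90 min, room temperature, dark), then read 110 s after compound addition, and again 110 s after 4uM final 54-4 (EC80).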
# Numbers stand for hits; - = inactive; ? = inconclusive; . = no result shown.
SMILES,TRPV1 PAM,TRPV1 ag,TRPML1 inh,TRPML1 agonist
N#CC1(P(=O)(c2ccccc2)c2ccccc2)CCCC1,111,-,-,-
Cc1ccccc1-c1noc(-c2ccc(N3CCCCC3)c([N+](=O)[O-])c2)n1,.,.,-,-
O=C(Cc1ccccc1F)Nc1nc(-c2cccs2)cs1,-,81.3,-,-
COc1ccc(CCNC(=O)COc2ccc(S(=O)(=O)NC(C)C)cc2Cl)cc1OC,-,-,-61,-
CC(C)(C)n1nnnc1C(c1cccs1)N(Cc1ccc(Cl)cc1)CC1CCCO1 (centres undefined),-,-,-,66
Cc1ccc(C)c2sc(NC(=O)c3ccc(S(=O)(=O)N4CCC(C)CC4)cc3)nc12,.,.,-,-
CCC(C)c1ccc(NC(=O)COC(=O)CCNC(=O)c2ccco2)cc1 (centres undefined),-,-,-,-
CCN(CC)c1ccc2cc(C(C)=O)c(=O)oc2c1,-,?,-,72
Cc1ccc(CN2C(=O)C(CC(C)C)Nc3ncnc(N4CCN(c5ccccn5)CC4)c32)cc1 (centres undefined),-,81.2,-,-
Cc1ccc(NC(=O)Cn2c(=O)n(CCCCCC(=O)NCc3ccc(F)cc3)c(=O)c3sccc32)cc1C,.,.,-,-
Cc1ccc(N2CCN(C(=O)Nc3cccc([N+](=O)[O-])c3)CC2C)cc1 (centres undefined),-,82.9,-,-
CCN(CC)c1ccc(/C=C/c2nccc3ccccc23)cc1,.,.,.,64
COc1ccc(Cl)c(Cn2cnc3c(cnn3C(C)(C)C)c2=O)c1,.,.,-,-
CC(C)Cc1nn2c(=O)cc(COC(=O)c3ccccc3NC(=O)c3ccccc3)nc2s1,.,.,-56,-
Cc1ccccc1NC(=O)c1sc2nc3c(cc2c1N)CCCC3,.,.,-,-
Cc1ccccc1Cn1c(C)c(CNCCCc2ccccc2)c(C(=O)O)c1C,.,.,-,-
CCCCN(C(=O)c1ccc(S(=O)(=O)N(C)C)cc1)c1ccccc1,-,-,-,81.4
O=c1oc2cc(O)ccc2cc1-c1nnc(Nc2ccccc2F)s1,.,.,-,71
O=C(CCCn1nnc2ccccc2c1=O)N[C@H](C(=O)O)c1ccccc1,-,-,-54,-
Cc1ccc(C(=O)NCCc2ccncc2)cc1,-,-,-,-
O=C(c1cnc(N2CCCCC2)c2ccccc12)N1CCN(c2ccccc2F)CC1,.,.,-,-
COc1cccc(CNC(=O)CCc2cn(Cc3ccccc3Cl)c3ccccc23)c1,.,.,-,-
Cc1ccc(C)c(N2CCN(c3nc4c(S(=O)(=O)c5ccccc5)nnn4c4ccc(Cl)cc34)CC2)c1,.,.,-,-
CC(C)(C)n1ncc2c(=O)n(Cc3cc(F)ccc3Cl)cnc21,.,.,-,-
Cc1ccc(NC(=O)c2cc(C(C)(C)C)nn2Cc2ccccc2)cc1,-,?,-,-
SMILES,TRPV1 PAM,TRPV1 ag,TRPML1 inh,TRPML1 agonist
Cc1noc(C)c1-c1nc(CSc2ccccc2)no1,?,-,-,-
O=[N+]([O-])c1ccc(S(=O)(=O)Nc2nc3ccccc3nc2Nc2ccccc2)cc1,-,-,-,51.7
Cc1cccc(NC(=O)c2ccc(N(Cc3ccccc3)S(C)(=O)=O)cc2)c1,.,.,-,-
CC1(C)Oc2ccc(/C=C/C(=O)N3CCOCC3)c(O)c2C(N2CCOCC2)C1O (centres undefined),-,-,.,.
Cc1ccc(C(=O)NCCc2ccccc2)cc1,-,84,.,.
N#C/C(=C/c1ccc(N2CCOCC2)o1)C(=O)Nc1ccccc1,-,?,-,83
O=C(Nc1ccc(Cl)cn1)C1C(c2ccccc2)C1(Cl)Cl (centres undefined),-,?,-,-
O=C(O)C1(P(=O)(c2ccccc2)c2ccccc2)CCCC1,-,-,-,-
Nc1c(C(=O)c2ccccc2)sc2nsc(SCCN3CCOCC3)c12,-,105.7,-,?
Cc1ccc(C(=O)Nc2ccc(N3CCN(C)CC3)cc2)cc1,-,-,-,-
CCCCCn1c(=O)c(C(=O)c2ccccc2)nc2ccccc21,-,?,-,-
Cc1cc(Cn2cnc3c(cnn3C(C)(C)C)c2=O)ccc1F,.,.,-,-
CCC1(C)NC(c2ccc3c(c2)OCO3)=CC(c2ccccc2O)N1 (centres undefined),.,.,.,-
Cc1c(F)cccc1NC(=O)CSCC(=O)Nc1ccccc1,-,-,-55,-
COc1cc(N(C)C)c(OC)cc1/C=C1\Cc2ccccc2C1=O,.,.,.,78.2
C=CCOc1ccc(/C=C2\SC(N3CCCCC3)=NC2=O)cc1,-,81.6,-,-
Cc1ccc(Nc2nc(NCc3ccco3)nc3nccnc23)cc1C,.,.,.,-
Cc1cccn2c(=O)c3cc(C(=O)NCC4CCCO4)c(=N)n(C4CCCCC4)c3nc12 (centres undefined),-,90.6,-,-
CCn1c(C(=O)N2CCCC(C(=O)N3CCN(c4cc(C)ccc4C)CC3)C2)cc2sccc21 (centres undefined),.,.,-,64.9
CCOc1ccc(NC(=O)c2ccc(S(=O)(=O)N(C)C)cc2)cc1,-,?,-,-
O=C(c1cc(-c2ccc(Br)cc2)on1)N1CCCCCC1,-,?,-,-
CCC(C)c1ccc(NC(=O)c2ccco2)cc1 (centres undefined),-,82,.,.
Cc1ccc(-c2noc(-c3nnn(CC(=O)Nc4ccc(C)cc4Cl)c3N)n2)cc1,.,.,-,-
Cc1ccc(NC(=O)c2ccc(C)cc2)cc1,-,81,-,-
COc1cccc(/C=C/C(=O)Nc2cccc(C(C)=O)c2)c1OC,-,90,-,-
SMILES,TRPV1 PAM,TRPV1 ag,TRPML1 inh,TRPML1 agonist
O=C(Nc1ccc(Cl)cc1)Nc1cccc2nsnc12,-,87,-,-
COc1ccc(Nc2nc3ccccc3nc2NS(=O)(=O)c2ccc(C)cc2)c(OC)c1,.,.,-,-
CCN(CC)c1ccc(NC(=O)c2cnccn2)cc1S(=O)(=O)Nc1ccc(OC)cc1,-,85,-,-
C/C(=N\Nc1ccc2nncn2n1)c1ccc(Br)s1,-,96,-,-
Cc1ccc(S(=O)(=O)N2CCOCC2)cc1C(=O)Nc1ccc2c(c1)CCC2,-,83,-,-
CCN(CC)c1ccc(/C=C2/C(=O)c3ccc(C(=O)O)cc3C2=O)cc1,-,?,-,65.3
CSc1ccccc1NC(=O)CN(C1CCCCC1)S(C)(=O)=O,-,-,-,-
Cc1ccc(NC(=O)C(Cc2ccccc2)NS(=O)(=O)c2ccc3c(c2)oc(=O)n3C)c(Cl)c1 (centres undefined),.,.,-,-
Cc1nn(C)c2c1c(-c1ccccc1)cc(=O)n2CC(=O)Nc1ccccc1C(F)(F)F,.,.,-,-
CC(C)(C)n1ncc2c(=O)n(Cc3ccc(F)cc3F)cnc21,.,.,-,-
Cc1ccc(C)c(S(=O)(=O)N2CCN(C(=O)C3CCN(c4ncnc5sc(C)c(C)c45)CC3)CC2)c1,-,-,-,73.6
Cc1cccc(NC(=O)c2ccc(S(=O)(=O)C(F)F)cc2)c1C,-,86.5,-,-
